According to article PMC10668032, “Altered binding affinity of SIX1-Q177R correlates with enhanced WNT5A and WNT pathway effector expression in Wilms tumor”:
Over roughly 33,000 sequences, “e-score” has its median near -0.05; the highest 2% begin near 0.38. Shown is part of a subset that was picked to be rich in the highest values.

target: T1, SIX1-Q177R homeodomain (human, UniProt Q15475 108-198, Q177R); experiment: universal protein binding microarray; Universal all-10-mer PBM (8x60K, AMADID 030236), 300 nM GST-tagged protein, Alexa Fluor 488 anti-GST; buffer, salt, pH and temperature not stated (as in Berger); high values mean tight binding; conditions: protein: ivt; tags: N-terminal GST; dsDNA, one strand shown
T1 sequence: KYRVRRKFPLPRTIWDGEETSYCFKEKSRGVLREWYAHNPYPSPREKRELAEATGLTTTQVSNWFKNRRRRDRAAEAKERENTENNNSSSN
Summary of the method: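 Homeodomains fused to GST were made by in vitro transcription/translation and measured by anti-GST western blot with a recombinant GST standard curve. At 300 nM final concentration, they were applied in duplicate to universal 'all 10-mer' protein binding microarrays (8×60K format).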

Q: How did the binding signal turn out when ACACGCTA was run?
A: 0.383 ± 0.0134 E-score

Q: For CCATACCC, which binding signal is on record?
A: 0.218 ± 0.00536 E-score

Q: For ACACCGGA, which binding signal is on record?
A: 0.476 ± 0.00539 E-score

Q: Which binding signal does the source give for GCTGTGGA here?
A: 0.17 ± 0.0188 E-score

Q: Which binding signal does the source give for GAAGGGTA here?
A: 0.169 ± 0.0222 E-score

Q: How did the binding signal turn out when ATAGTACA was run?
A: 0.312 ± 0.0122 E-score

Q: GATACCGA was tested. Which binding signal did it give?
A: 0.214 ± 0.0181 E-score

Q: With CCGACCGG as the sequence, how does the binding signal read?
A: 0.172 ± 0.0141 E-score

Q: Which binding signal does the source give for CCCGAGTA here?
A: 0.167 ± 0.00344 E-score

Q: Which binding signal does the source give for ACCCGCGG here?
A: 0.171 ± 0.0326 E-score

Q: How did the binding signal turn out when CGTGTCAC was run?
A: 0.462 ± 0.0133 E-score

Q: For CACGACGC, which binding signal is on record?
A: 0.151 ± 0.0468 E-score

Q: For GGCTACAC, which binding signal is on record?
A: 0.4245 ± 0.0031 E-score

Q: Which binding signal does the source give for CCGGACGA here?
A: 0.185 ± 0.0376 E-score

Q: With ACCCCTCA as the sequence, how does the binding signal read?
A: 0.289 ± 0.021 E-score

Q: With GAGTACTC as the sequence, how does the binding signal read?
A: 0.1739 ± 0.000948 E-score

Q: For CCCCCGTA, which binding signal is on record?
A: 0.155 ± 0.0244 E-score

Q: For GTCGACAC, which binding signal is on record?
A: 0.4143 ± 0.00159 E-score

Q: How did the binding signal turn out when ACCTAACA was run?
A: 0.203 ± 0.0209 E-score

Q: For AACACCCT, which binding signal is on record?
A: 0.4609 ± 0.00173 E-score

Q: With CACTGGGC as the sequence, how does the binding signal read?
A: 0.154 ± 0.00412 E-score

Q: For CACACGTG, which binding signal is on record?
A: 0.362 ± 0.00543 E-score

Q: GGGATACC was tested. Which binding signal did it give?
A: 0.341 ± 0.00451 E-score

Q: How did the binding signal turn out when ACCCCTAG was run?
A: 0.208 ± 0.00908 E-score

Q: Which binding signal does the source give for CACAGTGG here?
A: 0.16 ± 0.0343 E-score

Q: TCGGGTAA was tested. Which binding signal did it give?
A: 0.194 ± 0.00451 E-score

Q: With AAACACCT as the sequence, how does the binding signal read?
A: 0.419 ± 0.00791 E-score

Q: How did the binding signal turn out when AGTGTCTC was run?
A: 0.329 ± 0.00361 E-score

Q: For CCGAGACA, which binding signal is on record?
A: 0.274 ± 0.00602 E-score

Q: With GAATACCC as the sequence, how does the binding signal read?
A: 0.159 ± 0.00629 E-score

Q: For CACCAGCA, which binding signal is on record?
A: 0.341 ± 0.0362 E-score

Q: For CAACACAC, which binding signal is on record?
A: 0.342 ± 0.0337 E-score

Q: Which binding signal does the source give for GCACCGCC here?
A: 0.265 ± 0.00467 E-score

Q: For ACCCACCC, which binding signal is on record?
A: 0.276 ± 0.0223 E-score

Q: With CACCTTAA as the sequence, how does the binding signal read?
A: 0.172 ± 0.0487 E-score

Q: Which binding signal does the source give for ATGTGGTG here?
A: 0.271 ± 0.0248 E-score

Q: How did the binding signal turn out when GTGATACA was run?
A: 0.172 ± 0.0198 E-score

Q: Which binding signal does the source give for ACACTTTA here?
A: 0.343 ± 0.037 E-score

Q: How did the binding signal turn out when TGTGAACA was run?
A: 0.327 ± 0.0228 E-score

Q: How did the binding signal turn out when CACTATAC was run?
A: 0.261 ± 0.0244 E-score

Q: How did the binding signal turn out when CCCTAGTA was run?
A: 0.18 ± 0.00712 E-score

Q: For ATTAAAAC, which binding signal is on record?
A: 0.158 ± 0.019 E-score

Q: How did the binding signal turn out when GGGTGTTA was run?
A: 0.475 ± 0.00715 E-score

Q: For AAACAACA, which binding signal is on record?
A: 0.166 ± 0.016 E-score

Q: Which binding signal does the source give for ACACCGTC here?
A: 0.4594 ± 0.0011 E-score

Q: For CCCACCCC, which binding signal is on record?
A: 0.304 ± 0.0356 E-score

Q: How did the binding signal turn out when CTACAACA was run?
A: 0.161 ± 0.0103 E-score

Q: How did the binding signal turn out when CACTGTAC was run?
A: 0.194 ± 0.0212 E-score

Q: How did the binding signal turn out when CACACCGC was run?
A: 0.412 ± 0.0184 E-score

Q: ACCCCAGT was tested. Which binding signal did it give?
A: 0.27 ± 0.0137 E-score

Q: For AACTGGTG, which binding signal is on record?
A: 0.364 ± 0.0186 E-score

Q: For CACGTGAC, which binding signal is on record?
A: 0.258 ± 0.0152 E-score

Q: How did the binding signal turn out when ACGCTGGG was run?
A: 0.154 ± 0.0213 E-score

Q: How did the binding signal turn out when CGTGAACC was run?
A: 0.17 ± 0.0126 E-score

Q: Which binding signal does the source give for GGGTAACA here?
A: 0.281 ± 0.0312 E-score

Q: Which binding signal does the source give for CAGATTCG here?
A: 0.161 ± 0.0252 E-score

Q: Which binding signal does the source give for GGAGAATA here?
A: 0.193 ± 0.0325 E-score

Q: With ACACAGCC as the sequence, how does the binding signal read?
A: 0.164 ± 0.059 E-score

Q: With ACGGGAGT as the sequence, how does the binding signal read?
A: 0.186 ± 0.00625 E-score

Q: With ATTATACA as the sequence, how does the binding signal read?
A: 0.165 ± 0.0294 E-score

Q: With CACTCTCC as the sequence, how does the binding signal read?
A: 0.192 ± 0.0425 E-score

Q: Which binding signal does the source give for CACCCGAA here?
A: 0.276 ± 0.0248 E-score

Q: How did the binding signal turn out when CAACCCCC was run?
A: 0.242 ± 0.0559 E-score

Q: For GTGTACTA, which binding signal is on record?
A: 0.438 ± 0.0127 E-score

Q: For CGACACAG, which binding signal is on record?
A: 0.251 ± 0.0668 E-score

Q: How did the binding signal turn out when GTACAACA was run?
A: 0.2 ± 0.0164 E-score

Q: How did the binding signal turn out when AGGGGGTC was run?
A: 0.271 ± 0.0446 E-score

Q: CCCCGAAA was tested. Which binding signal did it give?
A: 0.168 ± 0.0462 E-score

Q: For CAGACACA, which binding signal is on record?
A: 0.19 ± 0.0525 E-score

Q: Which binding signal does the source give for GCTACCCC here?
A: 0.23 ± 0.0172 E-score

Q: How did the binding signal turn out when GTGTTACA was run?
A: 0.4422 ± 0.00139 E-score

Q: Which binding signal does the source give for CGCCGTGC here?
A: 0.188 ± 0.0146 E-score

Q: ATAGACAC was tested. Which binding signal did it give?
A: 0.428 ± 0.0191 E-score

Q: CGCGTCAG was tested. Which binding signal did it give?
A: 0.154 ± 0.00463 E-score

Q: Which binding signal does the source give for TATCGTCA here?
A: 0.211 ± 0.012 E-score

Q: With GACAACAC as the sequence, how does the binding signal read?
A: 0.386 ± 0.0047 E-score

Q: With CACCTTCC as the sequence, how does the binding signal read?
A: 0.307 ± 0.017 E-score

Q: TCACCCCA was tested. Which binding signal did it give?
A: 0.184 ± 0.0578 E-score

Q: Which binding signal does the source give for GGTATACA here?
A: 0.269 ± 0.00593 E-score

Q: With ACGTGTTA as the sequence, how does the binding signal read?
A: 0.352 ± 0.0237 E-score

Q: Which binding signal does the source give for GAGTTAAC here?
A: 0.171 ± 0.00701 E-score

Q: With ACGCACAC as the sequence, how does the binding signal read?
A: 0.307 ± 0.0495 E-score

Q: GTGCTGTA was tested. Which binding signal did it give?
A: 0.164 ± 0.0245 E-score

Q: For AACGGGGT, which binding signal is on record?
A: 0.205 ± 0.0313 E-score

Q: How did the binding signal turn out when CGTGTAGA was run?
A: 0.379 ± 0.0134 E-score

Q: For AACACGGT, which binding signal is on record?
A: 0.383 ± 0.0148 E-score

Q: TGTAAACA was tested. Which binding signal did it give?
A: 0.262 ± 0.00791 E-score

Q: For ATACCAAC, which binding signal is on record?
A: 0.163 ± 0.00749 E-score

Q: Which binding signal does the source give for ACACGCCC here?
A: 0.4216 ± 0.00148 E-score

Q: ACTCGGTG was tested. Which binding signal did it give?
A: 0.368 ± 0.00838 E-score

Q: With CCGATCCA as the sequence, how does the binding signal read?
A: 0.188 ± 0.0051 E-score

Q: ACCACTAC was tested. Which binding signal did it give?
A: 0.178 ± 0.00318 E-score

Q: Which binding signal does the source give for AACACGCC here?
A: 0.366 ± 0.013 E-score

Q: Which binding signal does the source give for CGGGTATC here?
A: 0.374 ± 0.0147 E-score

Q: For CGCAAACA, which binding signal is on record?
A: 0.181 ± 0.0196 E-score

Q: Which binding signal does the source give for GTGAGCAC here?
A: 0.159 ± 0.0143 E-score

Q: Which binding signal does the source give for GTACACAC here?
A: 0.355 ± 0.0185 E-score

Q: Which binding signal does the source give for AACTGTGT here?
A: 0.159 ± 0.066 E-score

Q: How did the binding signal turn out when GGATCACC was run?
A: 0.203 ± 0.0315 E-score

Q: With AACGCCGT as the sequence, how does the binding signal read?
A: 0.159 ± 0.0311 E-score

Q: For ATGCACAC, which binding signal is on record?
A: 0.289 ± 0.00704 E-score

Q: How did the binding signal turn out when GAGACACC was run?
A: 0.462 ± 0.0147 E-score

Q: Which binding signal does the source give for ACCTGTAT here?
A: 0.17 ± 0.00632 E-score

Q: For CGTTGGTA, which binding signal is on record?
A: 0.151 ± 0.00584 E-score

Q: With GGTCACAC as the sequence, how does the binding signal read?
A: 0.384 ± 0.0098 E-score

Q: How did the binding signal turn out when CTGAACCC was run?
A: 0.187 ± 0.0441 E-score

Q: ACACCAAT was tested. Which binding signal did it give?
A: 0.473 ± 0.00609 E-score

Q: For AGGGGTAA, which binding signal is on record?
A: 0.224 ± 0.0133 E-score

Q: With CCCTACAC as the sequence, how does the binding signal read?
A: 0.424 ± 0.00443 E-score
